According to the supplement of paper PMC11732987, “Enantioselective OTUD7B fragment discovery through chemoproteomics screening and high-throughput optimisation” (Communications Chemistry, 2025):

What was measured:
Experiment in all cases: log2 ratio of Biotin-Ahx-Ub-VS probe labelling (fragment/DMSO); higher = less target engagement (more negative = stronger competition), active = hit call of the paper (q ≤ 0.05, log2 ratio ≤ -1)
Conditions in all cases: compound concentration: 200 uM; treatment time: 3 h
USP19 = target: T1, USP19 (UniProt O94966)
T1 sequence (whole entry): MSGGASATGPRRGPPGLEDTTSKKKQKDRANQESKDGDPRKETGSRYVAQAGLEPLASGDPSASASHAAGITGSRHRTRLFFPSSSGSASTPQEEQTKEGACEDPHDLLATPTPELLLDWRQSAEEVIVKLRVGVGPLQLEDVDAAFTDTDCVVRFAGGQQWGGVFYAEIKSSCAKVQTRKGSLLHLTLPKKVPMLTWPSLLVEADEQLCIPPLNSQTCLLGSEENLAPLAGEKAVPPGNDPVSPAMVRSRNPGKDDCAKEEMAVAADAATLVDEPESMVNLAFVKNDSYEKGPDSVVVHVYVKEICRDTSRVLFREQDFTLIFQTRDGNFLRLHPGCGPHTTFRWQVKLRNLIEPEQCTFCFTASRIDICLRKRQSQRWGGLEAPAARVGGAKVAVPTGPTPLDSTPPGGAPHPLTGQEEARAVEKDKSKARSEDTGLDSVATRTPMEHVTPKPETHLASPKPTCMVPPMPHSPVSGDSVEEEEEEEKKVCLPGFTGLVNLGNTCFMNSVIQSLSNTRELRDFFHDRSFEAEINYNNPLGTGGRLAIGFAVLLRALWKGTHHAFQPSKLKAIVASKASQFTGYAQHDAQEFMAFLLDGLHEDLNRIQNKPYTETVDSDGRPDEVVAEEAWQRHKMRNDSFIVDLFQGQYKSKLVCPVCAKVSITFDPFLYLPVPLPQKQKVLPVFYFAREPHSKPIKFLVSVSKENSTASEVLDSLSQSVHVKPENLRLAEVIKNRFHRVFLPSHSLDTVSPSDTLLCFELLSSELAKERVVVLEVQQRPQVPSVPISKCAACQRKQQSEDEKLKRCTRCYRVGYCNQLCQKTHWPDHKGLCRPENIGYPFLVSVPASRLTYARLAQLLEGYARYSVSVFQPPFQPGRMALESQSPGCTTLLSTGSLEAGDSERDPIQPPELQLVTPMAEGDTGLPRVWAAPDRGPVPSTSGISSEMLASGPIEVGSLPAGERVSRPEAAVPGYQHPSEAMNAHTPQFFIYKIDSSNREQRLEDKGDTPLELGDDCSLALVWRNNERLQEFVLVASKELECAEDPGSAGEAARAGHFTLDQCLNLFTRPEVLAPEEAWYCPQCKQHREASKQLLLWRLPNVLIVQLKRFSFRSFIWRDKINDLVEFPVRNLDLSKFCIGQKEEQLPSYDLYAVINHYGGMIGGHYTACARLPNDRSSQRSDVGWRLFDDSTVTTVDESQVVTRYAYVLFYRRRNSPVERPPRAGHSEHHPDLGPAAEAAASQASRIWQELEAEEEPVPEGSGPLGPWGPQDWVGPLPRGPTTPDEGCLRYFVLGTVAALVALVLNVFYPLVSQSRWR
In short: (§1)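 Each value is an average log2 ratio of fragment to vehicle, tested by unpaired t-test. The underlying Spectronaut label-free quantities were global-median-normalised, and only proteins with ≥2 unique peptides were included. Triplicate HEK293T lysate samples (495 µg) were exposed to fragment at 200 µM or vehicle for 3 h, then to Biotin-Ahx-Ub-VS at 0.5 µM final for 1 h, before NeutrAvidin enrichment of labelled DUBs, LysC and trypsin digestion, and diaPASEF LC-MS/MS.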

USP24 = USP24 (UniProt Q9UPU5)
USP24, sequence (Q9UPU5 whole entry): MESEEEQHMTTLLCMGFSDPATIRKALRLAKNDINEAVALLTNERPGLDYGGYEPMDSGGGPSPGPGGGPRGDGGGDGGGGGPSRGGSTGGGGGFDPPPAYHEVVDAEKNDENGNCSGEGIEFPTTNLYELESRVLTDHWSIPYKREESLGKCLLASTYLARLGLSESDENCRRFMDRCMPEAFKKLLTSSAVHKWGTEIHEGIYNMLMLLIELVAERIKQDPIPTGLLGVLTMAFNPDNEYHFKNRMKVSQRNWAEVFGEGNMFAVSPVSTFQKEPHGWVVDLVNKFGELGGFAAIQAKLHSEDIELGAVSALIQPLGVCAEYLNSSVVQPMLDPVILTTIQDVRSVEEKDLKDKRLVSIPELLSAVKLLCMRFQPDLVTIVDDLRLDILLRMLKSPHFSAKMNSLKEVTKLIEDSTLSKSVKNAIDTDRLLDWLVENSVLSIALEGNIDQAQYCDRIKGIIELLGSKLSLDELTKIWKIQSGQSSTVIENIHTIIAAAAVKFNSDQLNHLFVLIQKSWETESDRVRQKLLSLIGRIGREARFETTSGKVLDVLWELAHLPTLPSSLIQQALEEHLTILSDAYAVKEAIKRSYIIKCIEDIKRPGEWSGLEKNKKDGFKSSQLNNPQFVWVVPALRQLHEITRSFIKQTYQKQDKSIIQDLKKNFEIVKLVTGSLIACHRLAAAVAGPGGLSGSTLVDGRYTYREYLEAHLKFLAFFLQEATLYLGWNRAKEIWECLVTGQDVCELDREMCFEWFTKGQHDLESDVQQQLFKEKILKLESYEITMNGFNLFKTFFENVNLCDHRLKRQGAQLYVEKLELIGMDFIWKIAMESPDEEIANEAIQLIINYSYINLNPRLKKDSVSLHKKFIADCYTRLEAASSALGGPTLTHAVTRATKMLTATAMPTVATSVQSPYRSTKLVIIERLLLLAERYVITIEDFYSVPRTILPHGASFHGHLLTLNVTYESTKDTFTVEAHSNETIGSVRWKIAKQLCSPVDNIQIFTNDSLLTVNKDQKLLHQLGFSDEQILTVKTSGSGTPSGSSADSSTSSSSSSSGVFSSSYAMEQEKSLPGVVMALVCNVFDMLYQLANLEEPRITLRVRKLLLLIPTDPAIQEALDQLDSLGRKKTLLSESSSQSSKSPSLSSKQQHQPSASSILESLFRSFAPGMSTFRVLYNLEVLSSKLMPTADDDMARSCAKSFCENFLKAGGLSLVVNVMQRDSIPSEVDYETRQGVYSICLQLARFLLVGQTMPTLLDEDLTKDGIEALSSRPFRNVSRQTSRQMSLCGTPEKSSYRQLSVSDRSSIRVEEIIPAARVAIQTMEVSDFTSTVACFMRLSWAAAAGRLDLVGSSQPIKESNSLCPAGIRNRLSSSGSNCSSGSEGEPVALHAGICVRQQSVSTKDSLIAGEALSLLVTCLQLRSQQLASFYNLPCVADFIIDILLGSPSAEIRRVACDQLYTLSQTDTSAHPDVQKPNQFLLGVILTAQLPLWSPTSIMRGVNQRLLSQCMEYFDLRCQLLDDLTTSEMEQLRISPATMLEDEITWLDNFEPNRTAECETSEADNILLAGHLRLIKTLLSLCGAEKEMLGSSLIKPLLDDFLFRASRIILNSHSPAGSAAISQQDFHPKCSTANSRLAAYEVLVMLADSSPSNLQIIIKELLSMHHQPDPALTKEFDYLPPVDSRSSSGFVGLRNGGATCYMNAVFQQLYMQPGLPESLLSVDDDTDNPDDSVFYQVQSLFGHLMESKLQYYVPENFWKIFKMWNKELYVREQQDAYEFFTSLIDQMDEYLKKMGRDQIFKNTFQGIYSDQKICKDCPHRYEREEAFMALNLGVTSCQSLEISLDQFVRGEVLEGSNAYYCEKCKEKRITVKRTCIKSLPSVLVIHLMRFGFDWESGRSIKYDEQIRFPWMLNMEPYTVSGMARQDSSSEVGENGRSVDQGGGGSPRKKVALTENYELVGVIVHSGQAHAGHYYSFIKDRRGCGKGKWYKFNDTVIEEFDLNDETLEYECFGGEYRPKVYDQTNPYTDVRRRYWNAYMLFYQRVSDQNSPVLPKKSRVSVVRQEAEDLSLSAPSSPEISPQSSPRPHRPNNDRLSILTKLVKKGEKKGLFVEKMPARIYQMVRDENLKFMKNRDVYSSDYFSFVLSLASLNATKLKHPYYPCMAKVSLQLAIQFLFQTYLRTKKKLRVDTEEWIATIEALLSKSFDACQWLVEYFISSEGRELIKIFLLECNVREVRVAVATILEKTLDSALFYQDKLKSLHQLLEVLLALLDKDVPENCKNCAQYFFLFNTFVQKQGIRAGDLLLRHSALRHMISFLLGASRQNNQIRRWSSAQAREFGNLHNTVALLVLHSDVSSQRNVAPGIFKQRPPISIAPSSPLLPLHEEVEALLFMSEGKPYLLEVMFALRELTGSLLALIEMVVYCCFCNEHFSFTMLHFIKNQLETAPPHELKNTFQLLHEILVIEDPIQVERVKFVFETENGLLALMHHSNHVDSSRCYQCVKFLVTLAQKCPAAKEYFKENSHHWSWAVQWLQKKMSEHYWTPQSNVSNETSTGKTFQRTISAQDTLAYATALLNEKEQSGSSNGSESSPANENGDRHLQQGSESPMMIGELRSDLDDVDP
In short: as §1

USP25 = target: T2, USP25 (UniProt Q9UHP3)
T2 sequence (whole entry): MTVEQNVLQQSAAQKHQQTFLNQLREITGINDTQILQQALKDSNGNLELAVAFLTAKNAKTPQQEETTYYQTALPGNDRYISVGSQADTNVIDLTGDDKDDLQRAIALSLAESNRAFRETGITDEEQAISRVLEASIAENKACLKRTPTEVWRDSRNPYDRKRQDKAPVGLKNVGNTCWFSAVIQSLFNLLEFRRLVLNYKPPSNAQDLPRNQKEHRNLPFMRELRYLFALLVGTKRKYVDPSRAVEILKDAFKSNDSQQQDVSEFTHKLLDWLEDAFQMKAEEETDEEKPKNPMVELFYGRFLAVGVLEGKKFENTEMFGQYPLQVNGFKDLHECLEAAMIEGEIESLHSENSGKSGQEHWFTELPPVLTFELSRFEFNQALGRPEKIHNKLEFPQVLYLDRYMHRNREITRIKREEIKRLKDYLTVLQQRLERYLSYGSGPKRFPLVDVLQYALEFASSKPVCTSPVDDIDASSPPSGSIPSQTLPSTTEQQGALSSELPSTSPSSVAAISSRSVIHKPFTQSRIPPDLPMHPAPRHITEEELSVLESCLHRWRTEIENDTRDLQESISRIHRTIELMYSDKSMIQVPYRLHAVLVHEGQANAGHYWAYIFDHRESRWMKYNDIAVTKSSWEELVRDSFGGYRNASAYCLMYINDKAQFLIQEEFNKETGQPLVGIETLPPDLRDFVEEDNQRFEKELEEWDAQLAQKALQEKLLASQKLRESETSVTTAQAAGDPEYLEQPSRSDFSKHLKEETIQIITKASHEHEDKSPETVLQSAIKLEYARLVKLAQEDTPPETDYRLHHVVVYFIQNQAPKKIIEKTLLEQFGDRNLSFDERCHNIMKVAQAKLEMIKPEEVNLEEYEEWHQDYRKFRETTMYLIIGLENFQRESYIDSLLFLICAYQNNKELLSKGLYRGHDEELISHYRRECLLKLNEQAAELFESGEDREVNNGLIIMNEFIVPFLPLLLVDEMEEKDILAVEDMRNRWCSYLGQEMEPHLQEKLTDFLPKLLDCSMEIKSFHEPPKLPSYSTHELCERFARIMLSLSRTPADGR
In short: as §1

USP28 = target: T3, USP28 (UniProt Q96RU2)
T3 sequence (whole entry): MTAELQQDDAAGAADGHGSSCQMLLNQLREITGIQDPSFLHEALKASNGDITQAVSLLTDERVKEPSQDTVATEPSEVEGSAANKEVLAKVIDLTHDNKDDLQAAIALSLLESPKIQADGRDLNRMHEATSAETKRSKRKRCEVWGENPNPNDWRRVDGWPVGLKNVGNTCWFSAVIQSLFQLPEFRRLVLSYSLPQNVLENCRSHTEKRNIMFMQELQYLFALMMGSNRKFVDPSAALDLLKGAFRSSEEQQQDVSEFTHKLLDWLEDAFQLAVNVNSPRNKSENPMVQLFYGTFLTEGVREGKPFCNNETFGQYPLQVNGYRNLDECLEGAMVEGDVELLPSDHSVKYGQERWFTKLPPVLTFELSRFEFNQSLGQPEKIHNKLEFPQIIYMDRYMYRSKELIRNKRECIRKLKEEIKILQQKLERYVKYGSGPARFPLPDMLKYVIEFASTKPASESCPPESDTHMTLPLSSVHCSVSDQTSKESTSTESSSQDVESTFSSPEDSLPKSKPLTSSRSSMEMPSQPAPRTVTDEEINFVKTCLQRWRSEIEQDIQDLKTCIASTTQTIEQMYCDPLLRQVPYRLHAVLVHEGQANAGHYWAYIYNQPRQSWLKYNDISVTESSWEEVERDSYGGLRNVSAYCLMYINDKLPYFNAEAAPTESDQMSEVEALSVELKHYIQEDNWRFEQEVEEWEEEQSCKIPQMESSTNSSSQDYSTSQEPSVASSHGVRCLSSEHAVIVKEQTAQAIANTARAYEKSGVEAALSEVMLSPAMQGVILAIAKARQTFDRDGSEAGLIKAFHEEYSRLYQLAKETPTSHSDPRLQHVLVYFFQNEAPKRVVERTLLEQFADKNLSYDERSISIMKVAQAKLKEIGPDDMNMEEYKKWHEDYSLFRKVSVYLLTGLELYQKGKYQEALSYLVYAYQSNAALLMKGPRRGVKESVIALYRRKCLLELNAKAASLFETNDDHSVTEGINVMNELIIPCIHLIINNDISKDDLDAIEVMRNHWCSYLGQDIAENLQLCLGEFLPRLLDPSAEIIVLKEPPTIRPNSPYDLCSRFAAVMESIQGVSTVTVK
In short: as §1

Measured: log2 ratio of Biotin-Ahx-Ub-VS probe labelling

Cc1cccc(C)c1NC(=O)CCl
inactive: USP19 -0.0774 | USP24 -0.266 | USP25 -0.436 | USP28 -0.794
